Assay results taken from PubChem BioAssay (NCI).
About 83,000 compounds went through this panel and 20% of them were active in at least one assay; those are over-represented in the sample as a whole.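 Interpretation: 100, growth as untreated; towards 0, rising growth inhibition; 0, no net growth; 0 to -100, cell death. Compounds scoring below 10 were considered active.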 Activity calls are given as the source filed them.

What was measured:
Assay in all cases: NCI-60 one-dose screen, 48 h (100 = growth as untreated, 0 = no growth, -100 = all killed)
Conditions in all cases: 10 µM
NCI-H23 lung = system: NCI-H23 lung
NCI-H226 lung = system: NCI-H226 lung
NCI-H322M lung = system: NCI-H322M lung
HOP-62 NSCLC = system: HOP-62 NSCLC
NCI-H460 lung = system: NCI-H460 lung
HOP-92 NSCLC = system: HOP-92 NSCLC
NCI-H522 lung = system: NCI-H522 lung
A549/ATCC NSCLC = system: A549/ATCC NSCLC
786-0 renal = system: 786-0 renal
COLO 205 colon = system: COLO 205 colon
DU-145 prostate = system: DU-145 prostate
K-562 leukemia = system: K-562 leukemia
MALME-3M melanoma = system: MALME-3M melanoma
MDA-MB-231 breast = system: MDA-MB-231 breast
RXF 393 renal = system: RXF 393 renal
SF-268 CNS = system: SF-268 CNS
SF-295 CNS = system: SF-295 CNS
SF-539 CNS = system: SF-539 CNS
UACC-257 melanoma = system: UACC-257 melanoma
M14 melanoma = system: M14 melanoma

Measured: growth

O=C(O)c1cc(Cc2ccc(O)c(C(=O)O)c2)ccc1O (tested in a mixture with another compound)
active: HOP-92 NSCLC -49.4% | NCI-H522 lung -49.9%
inactive: NCI-H23 lung 87.6% | NCI-H226 lung 88.7% | NCI-H322M lung 87% | HOP-62 NSCLC 79.3% | NCI-H460 lung 65.9% | A549/ATCC NSCLC 79.9% | 786-0 renal 78% | COLO 205 colon 42.4% | DU-145 prostate 83% | K-562 leukemia 68.5% | MALME-3M melanoma 89.6% | MDA-MB-231 breast 66.8% | RXF 393 renal 39.6% | SF-268 CNS 76.9% | SF-295 CNS 13.3% | SF-539 CNS 79.2% | UACC-257 melanoma 60.5% | M14 melanoma 80.5%

CS(=N)(=O)CCC(N)C(=O)O (configuration not stated)
inactive: NCI-H23 lung 95.2% | NCI-H226 lung 101% | NCI-H322M lung 108% | HOP-62 NSCLC 98.3% | NCI-H460 lung 112% | HOP-92 NSCLC 106% | NCI-H522 lung 96.9% | A549/ATCC NSCLC 97.8% | 786-0 renal 102% | COLO 205 colon 122% | DU-145 prostate 122% | K-562 leukemia 97.2% | MALME-3M melanoma 103% | MDA-MB-231 breast 109% | SF-268 CNS 119% | SF-295 CNS 97.1% | SF-539 CNS 109% | UACC-257 melanoma 105% | M14 melanoma 108%

NC(=O)c1cc([N+](=O)[O-])c(Cl)c([N+](=O)[O-])c1
active: NCI-H522 lung -4.01% | COLO 205 colon -71.1%
inactive: NCI-H23 lung 88.6% | NCI-H226 lung 102% | NCI-H322M lung 109% | HOP-62 NSCLC 105% | NCI-H460 lung 107% | HOP-92 NSCLC 14.1% | A549/ATCC NSCLC 98.4% | 786-0 renal 91.2% | DU-145 prostate 65.5% | MALME-3M melanoma 71.3% | MDA-MB-231 breast 92.2% | RXF 393 renal 93.8% | SF-268 CNS 101% | SF-295 CNS 115% | SF-539 CNS 98.1% | UACC-257 melanoma 105% | M14 melanoma 78.6%

CC(C)c1cc([N+](=O)[O-])cc([N+](=O)[O-])c1O
inactive: NCI-H23 lung 102% | NCI-H226 lung 102% | NCI-H322M lung 112% | HOP-62 NSCLC 98.5% | NCI-H460 lung 105% | HOP-92 NSCLC 75.1% | NCI-H522 lung 103% | A549/ATCC NSCLC 103% | 786-0 renal 101% | COLO 205 colon 105% | DU-145 prostate 110% | K-562 leukemia 119% | MALME-3M melanoma 137% | MDA-MB-231 breast 99.7% | RXF 393 renal 102% | SF-268 CNS 102% | SF-295 CNS 99% | SF-539 CNS 101% | UACC-257 melanoma 115% | M14 melanoma 99.7%

O=[N+]([O-])c1ccc(N(CCO)CCO)c2c1no[n+]2[O-]
inactive: NCI-H23 lung 10.1% | UACC-257 melanoma 12.1%
active: NCI-H226 lung 0.462% | NCI-H322M lung -16% | HOP-62 NSCLC -34.1% | NCI-H460 lung -26.2% | HOP-92 NSCLC -35.5% | NCI-H522 lung -62% | A549/ATCC NSCLC 4% | 786-0 renal -31.5% | COLO 205 colon -93.3% | DU-145 prostate -44.5% | K-562 leukemia -55.9% | MALME-3M melanoma -38.2% | MDA-MB-231 breast -12% | RXF 393 renal -21.4% | SF-268 CNS -17.6% | SF-295 CNS -23.2% | SF-539 CNS -59.8% | M14 melanoma -32.4%

ClCc1ccc2ccccc2n1
inactive: NCI-H23 lung 85.2% | NCI-H226 lung 78.2% | NCI-H322M lung 100% | HOP-62 NSCLC 59.4% | NCI-H460 lung 110% | HOP-92 NSCLC 79.8% | NCI-H522 lung 95.4% | A549/ATCC NSCLC 102% | 786-0 renal 103% | COLO 205 colon 128% | DU-145 prostate 102% | K-562 leukemia 72.3% | MALME-3M melanoma 97.6% | MDA-MB-231 breast 102% | RXF 393 renal 95.5% | SF-268 CNS 80.5% | SF-295 CNS 87.3% | SF-539 CNS 106% | UACC-257 melanoma 104% | M14 melanoma 84.7%

CC(Cc1ccc2c(c1)OCO2)NN (configuration not stated)
inactive: NCI-H23 lung 90.5% | NCI-H226 lung 87.1% | NCI-H322M lung 99.5% | HOP-62 NSCLC 73.9% | NCI-H460 lung 105% | HOP-92 NSCLC 76.6% | NCI-H522 lung 84% | A549/ATCC NSCLC 82.8% | 786-0 renal 88.2% | COLO 205 colon 99% | DU-145 prostate 113% | K-562 leukemia 82% | MALME-3M melanoma 97.2% | MDA-MB-231 breast 104% | RXF 393 renal 111% | SF-268 CNS 100% | SF-295 CNS 91% | SF-539 CNS 91.9% | M14 melanoma 96.7%

NC(=O)c1cc([N+](=O)[O-])c(Cl)c([N+](=O)[O-])c1Cl
active: HOP-92 NSCLC -52.2% | NCI-H522 lung -82.4% | COLO 205 colon -54.1% | K-562 leukemia 8.14% | MALME-3M melanoma -51.5% | MDA-MB-231 breast 1.49% | RXF 393 renal -89.6% | SF-539 CNS 5% | UACC-257 melanoma -29.2% | M14 melanoma -21.9%
inactive: NCI-H23 lung 25.6% | NCI-H226 lung 59.7% | NCI-H322M lung 98.3% | HOP-62 NSCLC 35.9% | NCI-H460 lung 72.2% | A549/ATCC NSCLC 89.6% | 786-0 renal 13.2% | SF-295 CNS 95.5%

CC[C@@H](C)[C@@H]1NC(=O)C(NC(=O)C(CC(C)C)N(C)C(=O)C2CCCN2C(=O)C(C)O)C(C)OC(=O)C(Cc2ccc(OC)cc2)N(C)C(=O)C2CCCN2C(=O)C(CC(C)C)NC(=O)C(C)C(=O)C(C(C)C)OC(=O)C[C@H]1O (some centres not stated)
active: NCI-H23 lung -46.2% | NCI-H226 lung -58.9% | NCI-H322M lung -16.5% | HOP-62 NSCLC -42.9% | NCI-H460 lung -49.7% | HOP-92 NSCLC -41.9% | NCI-H522 lung -43.2% | A549/ATCC NSCLC -80.2% | 786-0 renal -37.9% | COLO 205 colon -69.5% | DU-145 prostate -40.7% | K-562 leukemia -27% | MALME-3M melanoma -87.2% | MDA-MB-231 breast -55.6% | RXF 393 renal -66.2% | SF-268 CNS -49.4% | SF-295 CNS -31% | SF-539 CNS -70.1% | UACC-257 melanoma -50.8% | M14 melanoma -80.1%

CCCCCCCC[N+]12CN3CN(CN(C3)C1)C2
inactive: NCI-H23 lung 92% | NCI-H226 lung 98.2% | NCI-H322M lung 84.8% | HOP-62 NSCLC 102% | NCI-H460 lung 101% | HOP-92 NSCLC 85.9% | NCI-H522 lung 97.9% | A549/ATCC NSCLC 97.8% | 786-0 renal 89.5% | COLO 205 colon 104% | DU-145 prostate 101% | K-562 leukemia 124% | MALME-3M melanoma 98% | RXF 393 renal 105% | SF-268 CNS 95% | SF-295 CNS 95.6% | SF-539 CNS 92.7% | UACC-257 melanoma 98.9% | M14 melanoma 89.5%

CC12OOC(c3ccccc31)c1c2ccc2ccccc12 (configuration not stated)
active: NCI-H460 lung -63.2% | HOP-92 NSCLC -61.9% | NCI-H522 lung -91.2% | COLO 205 colon -65.4% | DU-145 prostate -95.3% | K-562 leukemia -82.8% | MALME-3M melanoma -88.4% | UACC-257 melanoma -17% | M14 melanoma -7.71%
inactive: NCI-H23 lung 32.7% | NCI-H226 lung 86.7% | NCI-H322M lung 76.8% | HOP-62 NSCLC 73.3% | A549/ATCC NSCLC 65.4% | 786-0 renal 66.1% | MDA-MB-231 breast 49.7% | RXF 393 renal 67.3% | SF-268 CNS 43.1% | SF-295 CNS 82.5% | SF-539 CNS 83%

O=[N+]([O-])/C=C/c1ccc(Cl)cc1[N+](=O)[O-]
inactive: NCI-H23 lung 65.6% | NCI-H226 lung 89.5% | NCI-H322M lung 96.6% | HOP-62 NSCLC 62.9% | NCI-H460 lung 58.4% | HOP-92 NSCLC 92.3% | NCI-H522 lung 42.9% | A549/ATCC NSCLC 85.4% | 786-0 renal 28.3% | DU-145 prostate 75.2% | MALME-3M melanoma 96.3% | MDA-MB-231 breast 58.2% | SF-268 CNS 59.1% | SF-295 CNS 91.6% | UACC-257 melanoma 89.3% | M14 melanoma 55.3%
active: COLO 205 colon -20.9% | K-562 leukemia 9.32% | RXF 393 renal -94.7% | SF-539 CNS -35.3%

CN(C)CC1(N)C(=O)NC(=O)NC1=O
inactive: NCI-H23 lung 98.6% | NCI-H226 lung 87.7% | NCI-H322M lung 104% | HOP-62 NSCLC 98.1% | NCI-H460 lung 107% | HOP-92 NSCLC 112% | NCI-H522 lung 96.4% | A549/ATCC NSCLC 94.2% | 786-0 renal 102% | K-562 leukemia 99.3% | MALME-3M melanoma 108% | MDA-MB-231 breast 98.7% | RXF 393 renal 101% | SF-268 CNS 103% | SF-295 CNS 98.8% | SF-539 CNS 99% | UACC-257 melanoma 87.4% | M14 melanoma 102%
